Records with an inconclusive call do not appear. Entries that show only a call come without a potency. Unmarked numbers belong to inactive results. Activity calls are given as the source filed them. Calls come from the whole dose curve; as a rule, active = well fitted cell-killing curve with a large enough effect; inconclusive = small, poorly fitted or top-dose-only effect, or effect the other way; inactive = flat fitted curve, though single readings scatter.
Experiments:
Assay in all cases: Primary qHTS to identify gynecologic anti-cancer compounds using libraries of approved drugs and bioactive compounds (AID 1345084); note: nearly all actives have a fitted effect of over 55% in size
C33A = settings: Gynecologic cancer cell panel viability, ATPlite luminescence, 48 h; series mostly up to 57.5 µM
Procedure, shortened: (§1)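 In this quantitative HTS, cell killing is estimated from loss of ATP-dependent luciferase light. Cells see five compound concentrations over a 48 h exposure.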

CAOV3 = settings: Gynecologic cancer cell panel viability, ATPlite luminescence, 48 h; series mostly up to 57.5 µM
Procedure, shortened: as §1

CASKI = settings: Gynecologic cancer cell panel viability, ATPlite luminescence, 48 h; series mostly up to 57.5 µM
Procedure, shortened: as §1

Es-2 = settings: Gynecologic cancer cell panel viability, ATPlite luminescence, 48 h; series mostly up to 57.5 µM
Procedure, shortened: as §1

HeLa = settings: Gynecologic cancer cell panel viability, ATPlite luminescence, 48 h; series mostly up to 57.5 µM
Procedure, shortened: as §1

Hek293T = settings: Gynecologic cancer cell panel viability, ATPlite luminescence, 48 h, control line for the selectivity index; series mostly up to 57.5 µM
Procedure, shortened: as §1
Potency is the fitted concentration of half-maximal effect.

SMILES | Potency (C33A) | Potency (CAOV3) | Potency (CASKI) | Potency (Es-2) | Potency (HeLa) | Potency (Hek293T) | activity change, negative = cytotoxicity (C33A) | activity change, negative = cytotoxicity (CAOV3) | activity change, negative = cytotoxicity (CASKI) | activity change, negative = cytotoxicity (Es-2) | activity change, negative = cytotoxicity (HeLa) | activity change, negative = cytotoxicity (Hek293T)
O=C(O)COCCN1CCN([C@H](c2ccccc2)c2ccc(Cl)cc2)CC1 | inactive | inactive | inactive | inactive | inactive | inactive | – | – | – | – | – | –
C/C1=C\CC[C@H](C)CCO[C@@H]2O[C@H](CO[C@@H]3OC[C@](O)(COC1=O)[C@H]3O)[C@@H](O)[C@H](O)[C@H]2O | inactive | inactive | inactive | inactive | inactive | inactive | – | – | – | – | – | –
O=C(O[C@H]1[C@@H]2C[C@@H]3OC[C@](O)([C@@H]1Cl)[C@H]2C(O[C@@H]1O[C@H](CO)[C@@H](O)[C@H](O)[C@H]1O)O3)c1ccc(O)c(O)c1 (stereo not given in full) | inactive | inactive | inactive | inactive | inactive | inactive | – | – | – | – | – | –
COc1ccc(C2(O)CCC(N3CC[C@@H](NC(=O)CNC(=O)c4cccc(C(F)(F)F)c4)C3)CC2)cn1 (stereo not given in full) | inactive | inactive | inactive | inactive | inactive | inactive | – | – | – | – | – | –
COc1c2c(c(CO)c3c1C(=O)OC3)OC1(C)CCC3(O)C(C)(C)OC(=O)CCC3(C)C1C2 (stereo not given) | inactive | inactive | inactive | inactive | inactive | inactive | – | – | – | – | – | –
CC(C)=CC/C=C(\C)[C@H]1CC[C@]2(C)[C@@H]1[C@H](O)C[C@@H]1[C@@]3(C)CC[C@H](O)C(C)(C)[C@@H]3[C@@H](O[C@@H]3O[C@H](CO)[C@@H](O)[C@H](O)[C@H]3O)C[C@]12C | inactive | inactive | inactive | inactive | inactive | inactive | – | – | – | – | – | –
C[C@@H]1CCC/C=C/[C@H]2CC(=O)C[C@@H]2[C@@H](O)/C=C/C(=O)O1 | inactive | inactive | inactive | inactive | inactive | inactive | – | – | – | – | – | –
Nc1nc2c(c(=O)[nH]1)C[C@@H](CCc1ccc(C(=O)N[C@@H](CCC(=O)O)C(=O)O)cc1)CN2 | 631 nM (active) | inactive | 282 nM (active) | 282 nM (active) | 282 nM (active) | 316 nM (active) | – | – | – | – | – | –
CCOc1ccc(S(=O)(=O)n2c(C)nc3ccccc32)cc1 | inactive | inactive | inactive | inactive | inactive | inactive | – | – | – | – | – | –
COc1cc(O)cc(C)c1C(=O)OC1C(CO)OC(OC2C(O)C(O)C(O)C(O)C2O)C(O)C1O (stereo not given) | inactive | inactive | inactive | inactive | inactive | inactive | – | – | – | – | – | –
CC(=O)O[C@H]1[C@@H](O)[C@H](O[C@H]2[C@@H]3C=CO[C@@H](O[C@H]4O[C@@H](CO)[C@H](O)[C@@H](O)[C@@H]4O)[C@@H]3[C@@]3(CO)O[C@@H]23)O[C@@H](C)[C@@H]1OC(=O)/C=C/c1ccccc1 | inactive | inactive | inactive | inactive | inactive | inactive | – | – | – | – | – | –
CC1(C)CCCC2(C)C1CC(=O)C13CC(CCC12)C(O)(CO)C3 (stereo not given) | inactive | inactive | inactive | 4470 nM (active) | inactive | inactive | – | – | – | – | – | –
Cn1nc(C(C)(C)C)cc1C(=O)NC(Cc1cccc(Cl)c1)C(=O)NCC#N (stereo not given) | inactive | inactive | inactive | inactive | inactive | inactive | – | – | – | – | – | –
CC(C)O[C@@H]1O[C@H](CO)[C@@H](O)[C@H](O)[C@H]1O | inactive | inactive | inactive | inactive | inactive | inactive | – | – | – | – | – | –
C[C@@H]1CN(Cc2ccccc2)C[C@H]1c1nc2c(cnn2C2CCOCC2)c(=O)[nH]1 | inactive | inactive | inactive | inactive | inactive | inactive | – | – | – | – | – | –
CC/C=C\CC1C(=O)C=CC1(CCCCCCCC(=O)O)OC(C)=O (stereo not given) | inactive | inactive | inactive | inactive | inactive | inactive | – | – | – | – | – | –
O=C(NCc1cccc(O)c1)c1cc2cc(F)ccc2[nH]1 | inactive | inactive | inactive | inactive | inactive | inactive | – | – | – | – | – | –
CC1=C2C3OC(=O)C(C)C3(O)CCC2(C)CCC1O (stereo not given) | inactive | inactive | inactive | inactive | inactive | inactive | – | – | – | – | – | –
C=C(F)c1sc(CNCCCNc2cc(=O)c3ccccc3[nH]2)c(C)c1Br | inactive | inactive | inactive | inactive | inactive | inactive | – | – | – | – | – | –
C=C[C@H]1[C@H](O[C@@H]2O[C@H](CO)[C@@H](O)[C@H](O)[C@H]2O)OC=C(C(=O)OC)[C@H]1C[C@@H]1c2cc(O)c(O)cc2CCN1C(C)=O | inactive | inactive | inactive | inactive | inactive | inactive | – | – | – | – | – | –

SMILES | Potency (C33A) | Potency (CAOV3) | Potency (CASKI) | Potency (Es-2) | Potency (HeLa) | Potency (Hek293T) | activity change, negative = cytotoxicity (C33A) | activity change, negative = cytotoxicity (CAOV3) | activity change, negative = cytotoxicity (CASKI) | activity change, negative = cytotoxicity (Es-2) | activity change, negative = cytotoxicity (HeLa) | activity change, negative = cytotoxicity (Hek293T)
CC1COC2(OC3CC4C5CC(O[C@@H]6O[C@H](C)[C@@H](O[C@@H]7O[C@@H](C)[C@H](O)[C@@H](O)[C@H]7O)[C@H](O)[C@H]6O)C6CC(O)CCC6(C)C5CCC4(C)C3C2C)C(O)C1 (stereo not given in full) | inactive | inactive | inactive | inactive | inactive | inactive | – | – | – | – | – | –
COc1cc2occc2c(O[C@@H]2O[C@H](CO)[C@@H](O)[C@H](O)[C@H]2O)c1CCC(=O)O | inactive | inactive | inactive | inactive | inactive | inactive | – | – | – | – | – | –
CCC(O)C(C)C1CCC(C(C)C(=O)O)O1 (stereo not given) | inactive | inactive | inactive | inactive | inactive | inactive | – | – | – | – | – | –
Cc1cn(C2C=CC(CO)O2)c(=O)[nH]c1=O (stereo not given) | inactive | inactive | inactive | inactive | inactive | inactive | – | – | – | – | – | –
COC(=O)C1=CO[C@@H](O[C@@H]2O[C@H](CO)[C@@H](O)[C@H](O)[C@H]2O)[C@@H]2[C@@](C)(O)[C@@H](OC(=O)/C=C/c3ccc(O)cc3)C[C@]12O | inactive | inactive | inactive | inactive | inactive | inactive | – | – | – | – | – | –
C[C@@H]1O[C@@H](O[C@H]2[C@@H](OC(=O)[C@]34CCC(C)(C)CC3C3=CCC5[C@@]6(C)C[C@H](O)[C@H](O[C@@H]7O[C@H](C(=O)O)[C@@H](O)[C@H](O)[C@H]7O)[C@@](C)(C(=O)O)C6CC[C@@]5(C)[C@]3(C)CC4)OC[C@H](O)[C@@H]2O)[C@H](O)[C@H](O)[C@H]1O[C@@H]1OC[C@@H](O)[C@H](O)[C@H]1O (stereo not given in full) | – | – | – | – | – | – | 1.85% [at 11.6 µM] | 24.8% [at 11.6 µM] | 0.336% [at 11.6 µM] | -0.221% [at 11.6 µM] | -0.61% [at 11.6 µM] | -0.464% [at 11.6 µM]
CC1CC(=O)C2=C(CCC3(O)C(O)c4c(O)cccc4C(=O)C23O)C1 (stereo not given) | inactive | inactive | inactive | inactive | inactive | inactive | – | – | – | – | – | –
COc1ccc(/C=C/C(=O)O[C@H]2[C@H](O[C@H]3[C@@H]4C=CO[C@@H](O[C@@H]5O[C@H](CO)[C@@H](O)[C@H](O)[C@H]5O)[C@@H]4[C@@]4(CO)O[C@@H]34)O[C@@H](C)[C@H](O)[C@H]2OC(C)=O)cc1 | inactive | inactive | inactive | inactive | inactive | inactive | – | – | – | – | – | –
C[C@@H]1CC[C@]2(C(=O)O)CC[C@]3(C)C(=CCC4[C@@]5(C)C[C@@H](O)[C@H](O)[C@@](C)(CO)C5CC[C@]43C)C2[C@]1(C)O (stereo not given in full) | inactive | inactive | inactive | inactive | inactive | inactive | – | – | – | – | – | –
CC(C)(C)c1cc(Br)cc([C@H](CC(=O)O)NC(=O)CNC(=O)c2cc(O)cc(NC3=NCC(O)CN3)c2)c1 (stereo not given in full) | inactive | inactive | inactive | inactive | inactive | inactive | – | – | – | – | – | –
C=C(C)[C@@H]1CC[C@]2(C)CC[C@]3(C)[C@H](CC[C@@H]4[C@@]5(C)CC[C@@H](O)C(C)(C)[C@@H]5CC[C@]43C)[C@@H]12 | inactive | inactive | inactive | inactive | inactive | inactive | – | – | – | – | – | –
CC(C)=CCC/C(C)=C/Cc1ccc(O)c(C2OC(=O)c3cc(C(=O)O)cc(O)c32)c1O (stereo not given) | inactive | inactive | inactive | inactive | inactive | inactive | – | – | – | – | – | –
C[C@H](C/C=C/C(C)(C)O)[C@H]1CC[C@@]2(C)[C@@H]3[C@@H](O[C@@H]4O[C@H](CO)[C@@H](O)[C@H](O)[C@H]4O)C=C4C(CC[C@H](O)C4(C)C)[C@]3(C=O)CC[C@]12C (stereo not given in full) | inactive | inactive | inactive | inactive | inactive | inactive | – | – | – | – | – | –
O=C(OCC1=CC(O)C2C=CO[C@@H](O[C@@H]3O[C@H](CO)[C@@H](O)[C@H](O)[C@H]3O)C12)c1ccccc1 (stereo not given in full) | inactive | inactive | inactive | inactive | inactive | inactive | – | – | – | – | – | –
CC1CCC2(OC1)OC1CC3C4CC=C5CC(O)CC(O[C@@H]6OC[C@@H](O)[C@H](O)[C@H]6O)C5(C)C4CCC3(C)C1(O)C2C (stereo not given in full) | inactive | inactive | inactive | inactive | inactive | inactive | – | – | – | – | – | –
COc1cc(O)c2c(c1)C1=CC(O)C(O)CC1(C)OC2=O (stereo not given) | inactive | inactive | inactive | inactive | inactive | inactive | – | – | – | – | – | –
CC(=O)O[C@@H]1C[C@@H](OC(C)=O)C(C)(C)/C=C/[C@H](C)[C@H](OC(C)=O)[C@@]2(O)C[C@H](C)[C@H](OC(=O)c3ccccc3)[C@@H]2/C=C/1C | inactive | inactive | inactive | inactive | inactive | inactive | – | – | – | – | – | –
O=C(CCc1nnc2n(Cc3ccc(Cl)cc3)c(=O)c3ccccc3n12)NCCC1=CCCCC1 | inactive | inactive | inactive | inactive | inactive | inactive | – | – | – | – | – | –
COC(=O)N[C@H](C(=O)N1[C@@H]2CC[C@@H](C2)[C@H]1c1nc2ccc(-c3ccc4c(c3)C(F)(F)c3cc(-c5cnc([C@@H]6CCC7(CC7)N6C(=O)[C@@H](NC(=O)OC)C(C)C)[nH]5)ccc3-4)cc2[nH]1)C(C)C | inactive | inactive | inactive | inactive | inactive | inactive | – | – | – | – | – | –
CC(=O)O[C@H]1[C@H](O[C@H]2[C@@H]3C=CO[C@@H](O[C@@H]4O[C@H](CO)[C@@H](O)[C@H](O)[C@H]4O)[C@@H]3[C@@]3(CO)O[C@@H]23)O[C@@H](C)[C@H](OC(=O)/C=C/c2ccccc2)[C@H]1OC(=O)/C=C/c1ccccc1 | – | – | – | – | – | – | 1.54% [at 11.6 µM] | 23.2% [at 11.6 µM] | 9.13% [at 11.6 µM] | 2.44% [at 11.6 µM] | -1.93% [at 11.6 µM] | -2.9% [at 11.6 µM]
